Source: PubChem BioAssay
Active and inactive are the calls of the source.

Tests used:
[1] = tested on: Human papillomavirus type 1a protein E7 (residues 44-93); experiment: HPV1a E7 fragment binders on microarrays, primary screen, biochemical, small-molecule microarray, residues 44-93, 635 nm fluorescence (AID 1108); conditions: small-molecule microarray binding, fluorescence 635 nm; higher = more signal;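 note: E7 fragment applied at 1 µg/mL in TBST for 1 h at 4 C; score combines spot fluorescence with its signal to noise ratio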
[2] = modulators of HCV replicon luciferase signal, primary screen, HCV replication inhibitor project, Huh7 cells, luciferase reporter (AID 1109); conditions: 48 h, higher = more signal;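 note: huh7 hepatoma cells harbouring a luciferase neomycin HCV replicon reporter; luciferase luminescence as measure of HCV replicon replication; test concentration not given here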
[3] = target: Left-right determination factor 2 (Homo sapiens) (UniProt O00292); experiment: LEFTY2 binders on small-molecule microarrays, primary screen, biochemical, small-molecule microarray, 635 nm fluorescence scan (AID 1110); conditions: LEFTY2 binding, higher = more signal
[4] = target: Calmodulin-1 (Homo sapiens) (UniProt P0DP23); experiment: CALM1 binders on microarrays, EGTA buffer, profiling panel, biochemical, small-molecule microarray, Cy5-labelled CALM1 (AID 1111); conditions: Cy5-CALM1 binding fluorescence, higher = more signal;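 note: labelled calmodulin applied in Tris saline Tween buffer holding calcium plus EGTA and DTT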
[5] = target: Calmodulin-1 (Homo sapiens) (UniProt P0DP23); experiment: calcium-bound CALM1 binders on microarrays, profiling panel, artefact control for SMM control-protein annotation, biochemical, small-molecule microarray, Cy5-labelled CALM1, plus calcium (AID 1112); conditions: Cy5-CALM1 binding fluorescence, higher = more signal;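 note: score merges spot fluorescence with signal to noise from triplicate slides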
[6] = small-molecule microarray binders of probe aWnt5a, primary screen, biochemical, biotinylated probe, 635/667 nm fluorescence (AID 1113); conditions: higher = more signal;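 note: score merges 667 nm fluorescence intensity with signal-to-noise per printed feature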
[7] = small-molecule microarray binders of probe aShh, primary screen, biochemical, biotinylated probe, 635/667 nm fluorescence (AID 1114); conditions: higher = more signal;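 note: probe is biotin-labelled aShh protein from a stem cell growth factor screen; measures binding of labelled protein to compounds printed on the slide; score merges feature fluorescence at 667 nm with signal-to-noise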
[8] = small-molecule microarray binders of probe aNog, primary screen, biochemical, biotinylated probe, 635/667 nm fluorescence (AID 1115); conditions: higher = more signal;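 note: probe is biotinylated aNog protein used at 0.15 µg/mL for 1 h at 4 C; z-score combines 667 nm fluorescence of each spot with its signal to noise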
[9] = target: Torsin-1A-interacting protein 1 (Homo sapiens) (UniProt Q5JTV8); experiment: LAP1 binders from COS7 cell lysate, primary screen, small-molecule microarray, 635/667 nm fluorescence (AID 1116); conditions: COS7-hLAP1 lysate binding, 635 nm fluorescence, higher = more signal
[10] = target: Alpha-bungarotoxin (Bungarus multicinctus) (UniProt P60615); experiment: alpha-bungarotoxin binders on microarray, profiling panel, artefact control for SMM control protein annotation, biochemical, small-molecule microarray, Alexa647 label, 635/667 nm fluorescence (AID 1117); conditions: alpha-BTX-A647 binding fluorescence, higher = more signal
Albumin (Bos taurus) = Albumin (Bos taurus) (UniProt P02769); experiment: bovine serum albumin binders on microarray, profiling panel, artefact control for SMM control protein annotation, biochemical, small-molecule microarray, Alexa647 label, 635/667 nm fluorescence (AID 1118); conditions: BSA-A647 binding, fluorescence 635 nm, higher = more signal;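 note: score merges 667 nm emission intensity and signal-to-noise per printed compound spot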
[11] = small-molecule microarray binders of probe aXIP, primary screen, biochemical, NeuroSMM set, 635/667 nm fluorescence (AID 1119); conditions: higher = more signal, called active from +8 up or from −8 down;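 note: probe is the protein aXip251-270 applied at 1 µg/mL to compound-printed slides; binding of probe to printed compounds measured as 667 nm fluorescence plus signal to noise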
[12] = small-molecule binders of probe aNOTCH3, primary screen, biochemical, small-molecule microarray, 635/667 nm fluorescence (AID 1120); conditions: higher = more signal;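 note: probe is a biotin-tagged antibody raised against NOTCH3 rather than NOTCH3 protein; score merges spot fluorescence near 667 nm with spot signal to noise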
[13] = small-molecule binders of probe aNOTCH2, primary screen, biochemical, small-molecule microarray, 635/667 nm fluorescence (AID 1121); conditions: higher = more signal;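 note: score merges feature fluorescence read at 667 nm with its signal to noise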
[14] = target: Carbonic anhydrase 2 (Homo sapiens) (UniProt P00918); experiment: CAII small-molecule binders, profiling panel, biochemical, small-molecule microarray, Alexa647-labelled CAII (AID 1122); conditions: CAII-A647 binding fluorescence, higher = more signal
[15] = COS7 lysate on small-molecule microarray, probe aHis, 635 nm (AID 1123); conditions: COS7 cell lysate, fluorescence, higher = more signal;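 note: z-score combines 667nm fluorescence intensity with signal-to-noise per printed compound spot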
[16] = compound binding in COS7 lysate, probe aLAP1, primary screen, cell lysate, small-molecule microarray (AID 1124); conditions: probe aLAP1, fluorescence, higher = more signal;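 note: lysate comes from COS7 cells expressing LAP1 and is applied at 0.3 µg/mL; score merges spot fluorescence near 667 nm with signal-to-noise over triplicate slides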
Sam68 (KHDRBS1) = experiment: Sam68 small-molecule binders, primary screen, biochemical, small-molecule microarray, 635 nm fluorescence (AID 1125); conditions: small-molecule microarray binding, higher = more signal;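 note: score merges 667 nm channel intensity with signal to noise over triplicate slides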
[17] = tested on: Chordin-like protein 2 (CHRDL2); experiment: CHRDL2 small-molecule binders, primary screen, biochemical, small-molecule microarray, 635 nm fluorescence (AID 1126); conditions: small-molecule microarray binding, fluorescence 635 nm; higher = more signal;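 note: printed compound slides probed with Chrdl2 protein at 4 µg/mL for 1 h at 4 C; score merges 667 nm emission intensity with signal to noise over three replicate slides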
[18] = target: Concanavalin-A (Canavalia ensiformis) (UniProt P02866); experiment: ConA small-molecule binders, primary screen, artefact control for SMM control protein annotation, biochemical, small-molecule microarray, Alexa647 label, 635 nm (AID 1127); conditions: ConA-A647 binding fluorescence, higher = more signal;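 note: z combines 667 nm emission intensity with signal-to-noise across three replicate slides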
Concanavalin-A (Canavalia ensiformis), sequence (P02866 whole entry, looked up): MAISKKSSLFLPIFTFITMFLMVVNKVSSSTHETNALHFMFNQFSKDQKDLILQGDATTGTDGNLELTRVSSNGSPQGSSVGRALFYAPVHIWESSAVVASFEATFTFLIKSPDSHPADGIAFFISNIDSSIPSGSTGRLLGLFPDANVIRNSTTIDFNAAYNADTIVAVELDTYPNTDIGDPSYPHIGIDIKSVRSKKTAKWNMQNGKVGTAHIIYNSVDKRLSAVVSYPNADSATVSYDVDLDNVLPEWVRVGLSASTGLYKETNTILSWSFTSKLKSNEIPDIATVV

Albumin (Bos taurus), sequence (P02769 whole entry, looked up): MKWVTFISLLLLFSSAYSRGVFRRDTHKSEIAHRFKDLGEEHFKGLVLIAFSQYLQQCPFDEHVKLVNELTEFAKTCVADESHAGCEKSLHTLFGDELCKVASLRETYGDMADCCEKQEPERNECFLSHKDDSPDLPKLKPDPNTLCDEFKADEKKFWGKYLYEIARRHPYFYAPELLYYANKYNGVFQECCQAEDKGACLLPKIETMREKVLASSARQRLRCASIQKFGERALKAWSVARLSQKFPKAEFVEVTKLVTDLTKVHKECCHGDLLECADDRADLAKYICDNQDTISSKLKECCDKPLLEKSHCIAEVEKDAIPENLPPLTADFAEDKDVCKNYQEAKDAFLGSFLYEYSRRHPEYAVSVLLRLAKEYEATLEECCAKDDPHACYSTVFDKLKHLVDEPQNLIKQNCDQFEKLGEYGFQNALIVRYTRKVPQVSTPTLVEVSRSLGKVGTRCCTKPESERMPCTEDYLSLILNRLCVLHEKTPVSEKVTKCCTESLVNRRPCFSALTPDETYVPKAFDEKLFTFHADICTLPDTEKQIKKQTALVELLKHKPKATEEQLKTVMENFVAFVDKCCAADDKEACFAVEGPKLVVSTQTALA
Alpha-bungarotoxin (Bungarus multicinctus), sequence (P60615 whole entry, looked up): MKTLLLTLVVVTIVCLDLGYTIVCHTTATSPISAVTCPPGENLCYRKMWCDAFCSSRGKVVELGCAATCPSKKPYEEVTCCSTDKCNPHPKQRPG
Torsin-1A-interacting protein 1 (Homo sapiens), sequence (Q5JTV8 whole entry, looked up): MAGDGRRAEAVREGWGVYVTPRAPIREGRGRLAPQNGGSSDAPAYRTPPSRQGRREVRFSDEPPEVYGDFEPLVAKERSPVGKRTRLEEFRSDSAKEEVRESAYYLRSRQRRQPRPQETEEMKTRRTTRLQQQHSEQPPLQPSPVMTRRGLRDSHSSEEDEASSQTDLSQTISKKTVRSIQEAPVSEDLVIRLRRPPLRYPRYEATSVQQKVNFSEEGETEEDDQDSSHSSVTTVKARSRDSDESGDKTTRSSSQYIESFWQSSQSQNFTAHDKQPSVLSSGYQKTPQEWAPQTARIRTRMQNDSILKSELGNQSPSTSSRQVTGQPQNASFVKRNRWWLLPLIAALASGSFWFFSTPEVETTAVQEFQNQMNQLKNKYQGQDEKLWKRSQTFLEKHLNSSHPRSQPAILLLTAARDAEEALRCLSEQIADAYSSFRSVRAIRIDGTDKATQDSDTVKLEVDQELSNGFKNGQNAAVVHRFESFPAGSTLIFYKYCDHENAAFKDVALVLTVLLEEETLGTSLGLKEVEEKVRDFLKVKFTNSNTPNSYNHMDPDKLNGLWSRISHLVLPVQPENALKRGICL
Left-right determination factor 2 (Homo sapiens), sequence (O00292 whole entry, looked up): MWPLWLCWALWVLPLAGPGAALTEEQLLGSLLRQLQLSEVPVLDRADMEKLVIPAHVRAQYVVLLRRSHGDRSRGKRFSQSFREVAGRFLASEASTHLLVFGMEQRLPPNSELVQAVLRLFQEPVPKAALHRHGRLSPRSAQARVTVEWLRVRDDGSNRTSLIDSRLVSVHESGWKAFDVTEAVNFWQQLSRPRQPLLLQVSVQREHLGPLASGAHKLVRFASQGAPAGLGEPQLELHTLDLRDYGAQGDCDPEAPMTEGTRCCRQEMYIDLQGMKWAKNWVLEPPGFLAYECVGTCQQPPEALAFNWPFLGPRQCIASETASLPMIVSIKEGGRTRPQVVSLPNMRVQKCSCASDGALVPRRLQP

| SMILES | composite z-score [1] | z-score [2] | composite z-score [3] | composite z-score [4] | composite z-score [5] | composite z-score [6] | composite z-score [7] | composite z-score [8] | composite z-score [9] | composite z-score [10] | composite z-score (Albumin (Bos taurus)) | composite Z-score [11] | composite z-score [12] | composite z-score [13] | composite z-score [14] | composite z-score [15] | composite z-score [16] | composite z-score (Sam68 (KHDRBS1)) | composite z-score [17] | composite z-score [18] |
| --- | --- | --- | --- | --- | --- | --- | --- | --- | --- | --- | --- | --- | --- | --- | --- | --- | --- | --- | --- | --- |
| CC(C)(C)N1CC=CC23O[C@@H]4/C=C\CCCOC(=O)C4[C@H]2C(=O)N(CCCCCCO)[C@@H]3C1=O (stereo not given in full) | -0.802 | -0.762 | -1.03 | -0.558 | 0.337 | -0.0873 | 0.0952 | 0.382 | 1.24 | -1.34 | 0.708 | -0.617 (inactive) | -0.284 | -0.117 | 0.938 | 0.185 | 0.495 | -1.35 | -1.25 | -1.42 |
| COC(=O)C1=CC(CCCO)=CC(C2CC2)N(Cc2cccc(OC(F)(F)F)c2)C=C1C(=O)OC (stereo not given) | 1.43 | -1.46 | -0.724 | 0.302 | 0.364 | 0.0077 | -0.0035 | 0.374 | -0.302 | 0.0939 | 0.896 | 0.816 (inactive) | -0.0039 | -0.138 | 0.806 | 2.23 | 0.637 | 1.26 | -0.745 | 0.449 |
| O=C(NCC(F)(F)F)[C@@H]1c2ccccc2C(=O)N(CC23CC4CC(CC(C4)C2)C3)[C@H]1c1ccc(CO)cc1 | 1.02 | -1.83 | 0.355 | 0.579 | -0.715 | -0.0398 | 0.136 | -0.222 | 0.613 | -0.523 | 0.15 | 0.251 (inactive) | 0.0981 | -0.147 | 0.25 | 0.699 | 0.622 | 1.27 | 0.162 | 0.734 |
| O=C1OCCC=C[C@H]2OC34C=CCN(c5ccc(Cl)cc5)C(=O)[C@H]3N(CCO)C(=O)[C@@H]4C12 (stereo not given in full) | -0.646 | 0.318 | -1.34 | -0.585 | -0.1 | -0.239 | -0.262 | -0.274 | -0.855 | -0.957 | 0.597 | 0.359 (inactive) | -0.406 | -0.189 | 0.859 | -0.387 | -0.419 | -0.914 | -0.291 | -0.648 |
| COc1ccc(CCNC(=O)[C@@]2(C)c3ccccc3C(=O)N(Cc3cc(C(F)(F)F)cc(C(F)(F)F)c3)[C@H]2c2ccc(CO)cc2)cc1 | 1.28 | -2.25 | 0.0779 | 1.33 | -0.228 | -0.152 | -0.0669 | 0.242 | 0.548 | -0.183 | 0.0386 | 0.793 (inactive) | -0.179 | -0.161 | 0.643 | 2.41 | 0.558 | 1.13 | 0.394 | 0.308 |
| COCCOC(=O)N1C(=O)[C@@]2(c3ccccc31)[C@H](C(N)=O)[C@H]1C(=O)O[C@H](c3ccccc3)[C@H](c3ccccc3)N1[C@@H]2c1ccc(OCCO)cc1 | 1.45 | -1.09 | 0.234 | 0.68 | -0.183 | -0.063 | 0.0723 | -0.0161 | 0.905 | 1.37 | 0.787 | 1.32 (inactive) | -0.0055 | -0.123 | 0.508 | 1.74 | 0.103 | 1.31 | 0.33 | 1.15 |
